A number with no mark means an inactive call.
System: Vero E6 infected with SARS-CoV-2
Assay: inhibition of SARS-CoV-2 cytopathic effect; higher = more antiviral protection, active = above 15
Conditions: 48 h

| SMILES | inhibition of SARS-CoV-2 cytopathic effect (1 nM) | inhibition of SARS-CoV-2 cytopathic effect (8.33 nM) | inhibition of SARS-CoV-2 cytopathic effect (100 nM) | inhibition of SARS-CoV-2 cytopathic effect (833.33 nM) | inhibition of SARS-CoV-2 cytopathic effect (10000 nM) |
| --- | --- | --- | --- | --- | --- |
| CCCCCCOC(=O)CCC(=O)CN [hexaminolevulinate] | -0.29% | 0.97% | 1.79% | 1.44% | 5.39% |
| Nc1ccccc1S(N)(=O)=O [2-aminobenzenesulfonamide] | 0.91% | 2.45% | 3.94% | 3.53% | -0.71% |
| CNC1CCCN(c2c(F)cc3c(=O)c(C(=O)O)cn(C4CC4)c3c2OC)C1 (stereo not given) [balofloxacin] | -2.96% | 0.66% | 1.91% | 1.72% | 2.43% |
| CC(C)n1c(/C=C/[C@@H](O)C[C@@H](O)CC(=O)O)c(-c2ccc(F)cc2)c2ccccc21 [fluvastatin] | -0.24% | -1.21% | 1.75% | -1.33% | 2.61% |
| COc1ccc([C@@H]2CC(=O)c3c(O)cc(O[C@@H]4O[C@H](CO[C@@H]5O[C@@H](C)[C@H](O)[C@@H](O)[C@H]5O)[C@@H](O)[C@H](O)[C@H]4O)cc3O2)cc1O [hesperidin] | 1.23% | 2.76% | 0.86% | 0.15% | 1.25% |
| O=C(O)C[C@H]1CC[C@H](c2ccc(-c3ccc(Nc4ccc(C(F)(F)F)nc4)cn3)cc2)CC1 | -1.27% | 0.84% | -0.93% | -2.65% | 1.98% |
| CCNC(=O)[C@@H]1CCCN1C(=O)[C@H](CCCNC(=N)N)NC(=O)[C@H](CC(C)C)NC(=O)[C@@H](C)NC(=O)[C@H](Cc1ccc(O)cc1)NC(=O)[C@H](CO)NC(=O)[C@H](Cc1c[nH]c2ccccc12)NC(=O)[C@H](Cc1cnc[nH]1)NC(=O)[C@@H]1CCC(=O)N1 [alarelin] | -0.73% | -1.67% | 0.97% | 1.34% | -0.57% |
| CCOc1ccn(-c2ccc(F)cc2)c(=O)c1C(=O)Nc1ccc(Oc2ccnc(N)c2Cl)c(F)c1 | 2.67% | 1.32% | -5.33% | 2.11% | -3.09% |
| CN1c2ccccc2C(NCCCCCCC(=O)O)c2ccc(Cl)cc2S1(=O)=O (stereo not given) [tianeptine] | 6.9% | -1.19% | 0.25% | 2.13% | -1.2% |
| COc1ccc2c(C(=S)N(C)CC(=O)O)cccc2c1C(F)(F)F [tolrestat] | 0.38% | -0.6% | -3.79% | -3.61% | -5.09% |
| CN(C)c1ccc(/C=C2\CCCN=C2c2cccnc2)cc1 [DMAB-anabaseine] | -2.66% | -1.76% | 0.68% | 4.31% | -5.07% |
| COc1cc2nc(N3CCCN(C)CC3)nc(NC3CCN(Cc4ccccc4)CC3)c2cc1OC | 0.59% | 0.41% | -2.3% | 1.53% | 11.7% |
| c1cc2c(cc1C1CCCCC1)c1c3n2CCNC3CCC1 (stereo not given) [tetrindole] | 1.68% | 1.55% | -2.86% | -1.8% | 20.8% (active) |
| O=C(O)c1ccc(-n2nc(-c3ccccc3O)nc2-c2ccccc2O)cc1 [deferasirox] | -0.67% | -4.22% | -1.32% | -1.58% | 0.43% |
| CC(C)(C)[C@H]1CC[C@H](CC2=C(O)C(=O)c3ccccc3C2=O)CC1 [buparvaquone] | 1.01% | 3.57% | 2.36% | 0.32% | -5.12% |
| CC(C)(CO)[C@@H](O)C(=O)NCCC(=O)O [pantothenic-acid] | 0.14% | -0.18% | 0.03% | -0.87% | 2.81% |
| CN(c1ccc(NC(=O)Nc2ccccc2)cc1)S(=O)(=O)c1cnn(-c2ccc(F)cc2)c1 | 2.37% | 2.39% | 0.06% | -1.77% | 0.18% |

Reference: the supplement of paper PMC13380429
